# Several values for one entry are separate records, joined by “and”; a condition that tells them apart may be missing. Identical values can stand only once. Results filed as inconclusive are left out. Where a structure was tested more than once in an assay, its records may differ in their call. Activity calls are given as the source filed them. How the source made its calls, unless noted: active means hit-call score of the fitted dose curve at least 0.9, where 1 is the maximum; inconclusive means response in the unintended direction; inactive means score below 0.9.
# Columns and labels:
# [1] = molecular target: human Peripheral-type Benzodiazepine Receptor (PBR), TSPO (gene 706) (UniProt P30536); test: NVS_MP_hPBR: NovaScreen (NVS) Membrane Protein Assay for human Peripheral-type Benzodiazepine Receptor (PBR) (AID 2283331);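 further: hits reduce radioligand binding relative to DMSO baseline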
# Chain of human Peripheral-type Benzodiazepine Receptor (PBR), TSPO (gene 706) (P30536 whole entry, looked up): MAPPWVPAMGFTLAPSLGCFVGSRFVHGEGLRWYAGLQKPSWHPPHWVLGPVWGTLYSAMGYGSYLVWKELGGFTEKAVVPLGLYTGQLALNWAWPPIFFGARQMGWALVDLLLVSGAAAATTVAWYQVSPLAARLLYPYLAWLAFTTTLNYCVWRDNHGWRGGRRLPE
# Method in brief: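 Scintillation counts of filter-bound radioligand served as read-out after 1 h chemical dosing of human colonic membrane preparations. Activity was scored as signal loss against DMSO; initial duplicates at 25 uM, confirmatory concentration series afterward.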
# [2] = molecular target: human Androgen Receptor (AR), AR (gene 367) (UniProt P10275); test: NVS_NR_hAR: NovaScreen (NVS) Nuclear Receptor Binding Assay for human Androgen Receptor (AR) (AID 2283332)
# Method in brief: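 Radioligand competitive binding, scintillation read-out, in cell-free extract from LnCAP, measured 20 h after dosing. Screened first in duplicate at 25 uM, then concentration series for actives; activity fitted against DMSO.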
# [3] = molecular target: rat Peripheral-type Benzodiazepine Receptor (PBR), Tspo (gene 24230) (UniProt P16257); test: NVS_MP_rPBR: NovaScreen (NVS) Membrane Protein Assay for rat Peripheral-type Benzodiazepine Receptor (PBR) (AID 2283335)
# Chain of rat Peripheral-type Benzodiazepine Receptor (PBR), Tspo (gene 24230) (P16257 whole entry, looked up): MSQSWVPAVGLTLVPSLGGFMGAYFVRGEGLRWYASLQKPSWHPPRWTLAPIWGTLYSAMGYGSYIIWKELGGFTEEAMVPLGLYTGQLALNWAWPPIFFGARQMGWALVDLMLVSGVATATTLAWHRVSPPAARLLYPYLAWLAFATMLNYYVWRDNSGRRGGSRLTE
# Method in brief: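 Radioligand displacement, rat kidney membrane prep, 1 h exposure, filter-based scintillation read; DMSO baseline, loss-of-signal scored. Primary screen at 25 uM in duplicate, actives followed up in concentration series.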
# [4] = molecular target: chimpanzee Androgen Receptor (AR), AR (gene 747460) (UniProt O97775); test: NVS_NR_cAR: NovaScreen (NVS) Nuclear Receptor Binding Assay for chimpanzee Androgen Receptor (AR) (AID 2283346);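 further: radioligand displacement from AR measured by scintillation counting in a cell-free assay; a loss of bound radioligand signal versus DMSO counts as binding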
# Chain of chimpanzee Androgen Receptor (AR), AR (gene 747460) (O97775 whole entry, looked up): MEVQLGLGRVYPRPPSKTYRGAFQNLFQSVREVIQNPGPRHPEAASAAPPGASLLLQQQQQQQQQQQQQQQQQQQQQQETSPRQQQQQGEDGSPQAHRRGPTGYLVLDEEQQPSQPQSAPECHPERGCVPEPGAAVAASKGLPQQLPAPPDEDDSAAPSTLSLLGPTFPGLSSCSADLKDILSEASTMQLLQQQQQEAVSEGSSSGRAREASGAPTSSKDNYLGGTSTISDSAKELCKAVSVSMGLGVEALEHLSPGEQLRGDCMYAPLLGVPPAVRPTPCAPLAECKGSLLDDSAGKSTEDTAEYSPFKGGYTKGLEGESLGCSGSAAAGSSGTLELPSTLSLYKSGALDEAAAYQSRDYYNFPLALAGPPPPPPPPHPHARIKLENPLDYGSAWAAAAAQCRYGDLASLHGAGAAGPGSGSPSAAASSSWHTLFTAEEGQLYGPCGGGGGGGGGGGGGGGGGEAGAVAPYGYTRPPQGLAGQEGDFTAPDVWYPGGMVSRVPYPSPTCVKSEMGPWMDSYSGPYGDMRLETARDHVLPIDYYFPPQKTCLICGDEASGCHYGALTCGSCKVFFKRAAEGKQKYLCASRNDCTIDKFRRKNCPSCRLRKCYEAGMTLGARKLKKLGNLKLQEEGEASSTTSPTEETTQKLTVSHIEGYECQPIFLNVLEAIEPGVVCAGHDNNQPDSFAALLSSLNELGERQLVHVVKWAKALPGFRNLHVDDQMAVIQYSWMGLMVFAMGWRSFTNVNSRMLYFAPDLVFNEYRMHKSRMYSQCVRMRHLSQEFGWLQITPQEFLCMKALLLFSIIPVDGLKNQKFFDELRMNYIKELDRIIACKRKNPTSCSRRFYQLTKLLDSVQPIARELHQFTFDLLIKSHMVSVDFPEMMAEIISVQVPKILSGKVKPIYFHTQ
# Method in brief: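 Cell-free competition binding with insect-cell (Sf9/Sf21) extracted chimpanzee AR; scintillation signal from lysate at 72 h. Screened in duplicate at 25 uM, then concentration-response for actives; fitting relative to DMSO.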
# [5] = molecular target: Bile acid receptor (Homo sapiens) (UniProt Q96RI1); test: NVS_NR_hFXR_Antagonist: NovaScreen (NVS) Nuclear Receptor Binding Assay for human Farnesoid X Receptor Antagonism (FXR) (AID 2283350)
# Chain of Bile acid receptor (Homo sapiens) (Q96RI1 whole entry, looked up): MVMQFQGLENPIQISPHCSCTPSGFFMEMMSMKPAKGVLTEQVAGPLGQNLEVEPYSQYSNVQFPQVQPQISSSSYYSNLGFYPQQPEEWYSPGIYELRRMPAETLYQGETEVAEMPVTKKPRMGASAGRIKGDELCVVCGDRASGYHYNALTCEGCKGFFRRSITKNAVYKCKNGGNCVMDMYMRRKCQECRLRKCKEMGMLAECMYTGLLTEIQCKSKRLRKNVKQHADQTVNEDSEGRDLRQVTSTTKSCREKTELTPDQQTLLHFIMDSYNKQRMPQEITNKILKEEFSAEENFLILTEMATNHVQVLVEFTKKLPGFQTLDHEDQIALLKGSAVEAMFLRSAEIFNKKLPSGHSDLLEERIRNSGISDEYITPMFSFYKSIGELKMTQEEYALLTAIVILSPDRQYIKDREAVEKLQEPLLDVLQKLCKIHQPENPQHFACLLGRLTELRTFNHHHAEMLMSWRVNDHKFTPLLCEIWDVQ
# Method in brief: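 Cell-free TR-FRET ligand-binding read-out on human FXR (NR1H4) in antagonist mode, measured 1 h after dosing. Primary screen in duplicate at 25 uM, actives retested in concentration series; signal loss scored versus DMSO.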
# [6] = molecular target: Voltage-gated inwardly rectifying potassium channel KCNH2 (Homo sapiens) (UniProt Q12809); test: NVS_IC_hKhERGCh: NovaScreen (NVS) Ion Channel Assay for human Potassium Channel ERG (KhERGCh) (AID 2283333)
# Chain of Voltage-gated inwardly rectifying potassium channel KCNH2 (Homo sapiens) (Q12809 whole entry, looked up): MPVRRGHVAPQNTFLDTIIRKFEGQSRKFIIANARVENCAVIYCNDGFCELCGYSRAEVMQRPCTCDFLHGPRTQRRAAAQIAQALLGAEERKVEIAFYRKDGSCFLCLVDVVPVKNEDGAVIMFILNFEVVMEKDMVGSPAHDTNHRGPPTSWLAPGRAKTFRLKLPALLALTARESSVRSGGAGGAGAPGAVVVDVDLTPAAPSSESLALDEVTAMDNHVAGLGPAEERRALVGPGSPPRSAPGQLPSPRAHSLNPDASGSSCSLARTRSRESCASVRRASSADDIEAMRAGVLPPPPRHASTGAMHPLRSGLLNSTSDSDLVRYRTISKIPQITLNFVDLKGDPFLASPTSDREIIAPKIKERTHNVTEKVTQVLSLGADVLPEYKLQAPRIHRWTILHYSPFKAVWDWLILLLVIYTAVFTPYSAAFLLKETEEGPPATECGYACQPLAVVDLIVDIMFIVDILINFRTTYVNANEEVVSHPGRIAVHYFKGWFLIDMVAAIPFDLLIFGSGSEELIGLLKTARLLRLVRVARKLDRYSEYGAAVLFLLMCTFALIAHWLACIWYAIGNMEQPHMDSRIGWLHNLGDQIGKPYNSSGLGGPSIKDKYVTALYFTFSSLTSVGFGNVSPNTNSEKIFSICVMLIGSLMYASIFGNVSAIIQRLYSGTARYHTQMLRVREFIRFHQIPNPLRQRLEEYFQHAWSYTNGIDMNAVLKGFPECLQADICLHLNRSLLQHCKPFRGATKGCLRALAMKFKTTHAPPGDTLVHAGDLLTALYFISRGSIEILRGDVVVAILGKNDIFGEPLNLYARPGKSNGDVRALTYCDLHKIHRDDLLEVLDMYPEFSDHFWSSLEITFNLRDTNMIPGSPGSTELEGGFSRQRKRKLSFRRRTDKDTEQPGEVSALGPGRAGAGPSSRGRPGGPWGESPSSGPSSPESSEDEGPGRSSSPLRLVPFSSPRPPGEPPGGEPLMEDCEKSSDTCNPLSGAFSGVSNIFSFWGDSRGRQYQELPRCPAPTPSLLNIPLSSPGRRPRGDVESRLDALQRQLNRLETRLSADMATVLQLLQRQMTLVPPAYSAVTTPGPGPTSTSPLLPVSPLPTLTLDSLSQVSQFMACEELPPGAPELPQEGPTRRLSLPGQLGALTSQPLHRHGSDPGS
# Method in brief: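 Cell-free radioligand competition binding on hERG protein extracted from CHO cells, read by filter-based scintillation counting 0.75 h after dosing. Primary screen at 25 uM in duplicate, actives followed in concentration series. Signal loss fitted versus DMSO.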
# [7] = molecular target: Glutamate receptor ionotropic, kainate 1 (Rattus norvegicus) (UniProt P22756); test: NVS_IC_rKAR: NovaScreen (NVS) Ion Channel Assay for rat Kainic Acid Receptors (KAR) (AID 2283334; active means hit-call score of the fitted dose curve at least 0.9, where 1 is the maximum; inactive means score below 0.9)
# Method in brief: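 Radioligand displacement binding using rat forebrain membranes, 1 h incubation, filter-based scintillation counting. Screened in duplicate at 25 uM, with actives retested in concentration-response up to 50 uM; fitted against DMSO.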
# [8] = NVS_IC_rCaBTZCHL: NovaScreen (NVS) Ion Channel Assay for Calcium Channel, Type L, Benzothiazepine Site (CaBTZCHL) (AID 2283337)
# Method in brief: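 Radioligand binding to the benzothiazepine site of L-type Ca channels in rat cortical membranes (cell-free), 1.5 h after dosing; filter-based scintillation counting. Loss of signal relative to DMSO baseline; primary single-concentration screen at 25 uM, actives then run in concentration series.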
# [9] = molecular target: Estrogen receptor (Homo sapiens) (UniProt P03372); test: NVS_NR_hER: NovaScreen (NVS) Nuclear Receptor Binding Assay for human Estrogen Receptor (ER) (AID 2283348)
# Chain of Estrogen receptor (Homo sapiens) (P03372 whole entry, looked up, the tested form may be a part): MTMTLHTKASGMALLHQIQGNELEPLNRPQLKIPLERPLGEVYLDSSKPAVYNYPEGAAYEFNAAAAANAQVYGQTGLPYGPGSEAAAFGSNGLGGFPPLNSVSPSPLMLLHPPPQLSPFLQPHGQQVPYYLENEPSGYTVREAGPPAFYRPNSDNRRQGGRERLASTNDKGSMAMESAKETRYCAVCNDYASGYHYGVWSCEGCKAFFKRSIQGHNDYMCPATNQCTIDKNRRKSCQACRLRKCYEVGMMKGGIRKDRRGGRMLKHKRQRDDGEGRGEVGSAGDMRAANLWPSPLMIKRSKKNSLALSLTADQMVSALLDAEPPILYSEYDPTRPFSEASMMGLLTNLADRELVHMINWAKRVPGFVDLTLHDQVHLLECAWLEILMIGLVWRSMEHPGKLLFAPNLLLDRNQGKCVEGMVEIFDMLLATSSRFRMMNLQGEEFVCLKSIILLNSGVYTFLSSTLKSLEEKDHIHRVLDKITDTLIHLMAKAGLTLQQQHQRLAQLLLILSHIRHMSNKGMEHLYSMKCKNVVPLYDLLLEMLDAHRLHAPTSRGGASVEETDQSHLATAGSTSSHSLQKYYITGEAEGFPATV
# Method in brief: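 Scintillation signal from bound radioligand was measured 18 hours after chemical addition to cell-free MCF7 protein extracts, with DMSO as baseline. Activity was scored as signal loss; compounds ran first at 25 uM in duplicate.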
# [10] = molecular target: Estrogen receptor (Homo sapiens) (UniProt P03372); test: OT_ER_ERaERa_1440: Odyssey Thera (OT) 24-hour HEK293T Protein-Complementation Assay for Estrogen Receptor-alpha/-alpha Homodimer (AID 2283349);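 further: hits raise fluorescence above DMSO for agonists and antagonists alike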
# Method in brief: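 Protein-fragment complementation between two human ERα ligand-binding domains (aa 310-547) in stably transfected HEK293T cells was monitored after 24 h treatment, using fluorescence intensity relative to vehicle controls.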
# [11] = molecular target: Estrogen receptor (Homo sapiens) (UniProt P03372); test: OT_ER_ERaERa_0480: Odyssey Thera (OT) 8-hour HEK293T Protein-Complementation Assay for Estrogen Receptor-alpha/-alpha Homodimer (AID 2283351);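 further: rise in fluorescence from reassembled reporter fragments on ERα LBD homodimer in nucleus or whole cell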
# Method in brief: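 HEK293T cells stably expressing the human ERα ligand-binding domain (aa 310-547) as a homodimer PCA were dosed with compound for 8 h. Gain of fluorescence intensity versus DMSO vehicle was read by laser scanning cytometry.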
# [12] = molecular target: rat Thyrotropin Releasing Hormone Receptor (TRH), Trhr (gene 25570) (UniProt Q01717); test: NVS_GPCR_rTRH: NovaScreen (NVS) G Protein-Coupled Receptor Assay for rat Thyrotropin Releasing Hormone Receptor (TRH) (AID 2283329);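 further: hit means lower bound tracer signal versus DMSO baseline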
# Chain of rat Thyrotropin Releasing Hormone Receptor (TRH), Trhr (gene 25570) (Q01717 whole entry, looked up): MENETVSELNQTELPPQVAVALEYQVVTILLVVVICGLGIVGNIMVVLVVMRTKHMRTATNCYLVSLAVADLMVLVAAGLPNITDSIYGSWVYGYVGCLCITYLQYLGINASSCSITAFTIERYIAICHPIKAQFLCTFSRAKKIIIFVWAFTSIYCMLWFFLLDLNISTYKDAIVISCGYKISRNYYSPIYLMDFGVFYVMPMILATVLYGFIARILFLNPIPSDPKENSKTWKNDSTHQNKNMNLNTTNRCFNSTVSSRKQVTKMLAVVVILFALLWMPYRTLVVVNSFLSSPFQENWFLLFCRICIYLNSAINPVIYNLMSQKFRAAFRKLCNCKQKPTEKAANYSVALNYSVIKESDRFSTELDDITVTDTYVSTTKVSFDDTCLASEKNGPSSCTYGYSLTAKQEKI
# Method in brief: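 Rat forebrain membrane prep, radioligand displacement, filter scintillation readout at 4 h. Single conc 25 uM, duplicate; actives retested as concentration series. DMSO = negative control/baseline.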
# [13] = molecular target: rat Glutamate, MK-801 Agonist Site (GluNMDA_MK801), Grin1 (gene 24408) (UniProt P35439); test: NVS_LGIC_rGluNMDA_MK801_Agonist: NovaScreen (NVS) Ligand-Gated Ion Channel Assay for rat Glutamate, MK-801 Agonist Site (GluNMDA_MK801) (AID 2283340)
# Method in brief: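 Radioligand binding at MK-801 site in rat forebrain membranes, 1.5 h incubation, filter-based scintillation counting. Initially 25 uM in duplicate; actives then run in concentration-response up to 50 uM, fitted for gain of signal versus DMSO.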
# [14] = molecular target: Estrogen receptor (Homo sapiens) + Estrogen receptor beta (Homo sapiens) (UniProt P03372+Q92731); test: OT_ER_ERaERb_0480: Odyssey Thera (OT) 8-hour HEK293T Protein-Complementation Assay for Estrogen Receptor-alpha/-beta Heterodimer (AID 2283352)
# Chain of Estrogen receptor (Homo sapiens) + Estrogen receptor beta (Homo sapiens) (P03372 whole entry, looked up, the tested form may be a part): as the sequence (P03372 whole entry, looked up, the tested form may be a part) above
# Chain of Estrogen receptor (Homo sapiens) + Estrogen receptor beta (Homo sapiens) (Q92731 whole entry, looked up, the tested form may be a part): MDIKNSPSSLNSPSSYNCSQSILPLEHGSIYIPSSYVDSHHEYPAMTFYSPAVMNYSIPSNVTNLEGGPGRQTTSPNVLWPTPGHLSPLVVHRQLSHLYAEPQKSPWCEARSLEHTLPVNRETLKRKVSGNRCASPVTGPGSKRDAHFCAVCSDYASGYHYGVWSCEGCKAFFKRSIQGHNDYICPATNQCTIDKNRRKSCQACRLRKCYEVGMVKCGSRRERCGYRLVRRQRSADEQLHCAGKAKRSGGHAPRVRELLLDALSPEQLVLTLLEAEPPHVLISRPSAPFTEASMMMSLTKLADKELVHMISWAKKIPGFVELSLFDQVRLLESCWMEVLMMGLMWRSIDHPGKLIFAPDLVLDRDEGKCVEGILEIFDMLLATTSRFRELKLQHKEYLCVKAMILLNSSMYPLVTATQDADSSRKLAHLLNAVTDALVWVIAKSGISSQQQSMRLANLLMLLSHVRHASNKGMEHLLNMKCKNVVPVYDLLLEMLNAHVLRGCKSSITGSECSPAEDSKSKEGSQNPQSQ
# Method in brief: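 HEK293T protein-fragment complementation assay of ER-alpha/ER-beta LBD heterodimerisation, read 8 h after dosing. Mean nuclear/cytoplasmic fluorescence intensity measured by laser scanning cytometry; gain of signal fitted relative to DMSO.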
# NCBI gene 100848466 = test: NVS_NR_bPR: NovaScreen (NVS) Nuclear Receptor Binding Assay for bovine Progextron Receptor (PR) (AID 2283343);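 further: actives lower bound radioligand signal below DMSO meaning displacement of the label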
# Method in brief: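 Membranes from bovine uterus; radiolabelled ligand plus test chemical; 18 h; scintillation read-out. Activity = signal loss vs DMSO. Primary: 25 uM, duplicate; secondary: concentration series.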
structure (smiles),measurement,setting,value
O=c1c(-c2ccc(O)cc2)coc2cc(O)cc(O)c12,AC50,[1],8.19 µM (active)
same,outcome,[2],inactive
same,outcome,[3],inactive
same,outcome,[4],inactive
same,outcome,[5],inactive
CCCCCCCCN(C)CCCCCCCC,outcome,[6],inactive
same,outcome,[7],inactive
same,outcome,[8],inactive
same,outcome,[9],inactive
same,outcome,[10],inactive
same,outcome,[11],inactive
CCCCOC(=O)CC(CC(=O)OCCCC)(OC(C)=O)C(=O)OCCCC,outcome,[1],inactive
same,outcome,[3],inactive
COc1cc(C(=O)NC2CCN(C)CC2)ccc1Nc1ncc2c(n1)N(C1CCCC1)CC(F)(F)C(=O)N2C,outcome,[12],inactive
same,outcome,[1],inactive
same,AC50,[6],5.1 µM (active)
same,AC50,[8],10.8 µM (active)
same,AC50,[13],15.9 µM (active)
same,AC50,[10],2.24 µM (active)
same,outcome,[11],inactive
same,outcome,[14],inactive
Cc1occc1C(=O)Nc1ccc(C(=O)N2CCC(F)(F)/C(=C\C(=O)N3CCC(N4CCCCC4)CC3)c3ccccc32)cc1,outcome,[12],inactive
same,AC50,[8],5.12 µM (active)
same,outcome,[10],inactive
same,AC50,[11],27.7 µM (active)
same,AC50,[14],26.9 µM (active)
CC(C)(C)c1cc(/C=C2\SC(N)=NC2=O)cc(C(C)(C)C)c1O,AC50,[4],33.9 µM (active)
same,outcome,[9],inactive
same,outcome,[10],inactive
same,outcome,[11],inactive
O=C(O)c1ccccc1C(=O)OCc1ccccc1,outcome,[10],inactive
same,outcome,[5],inactive
same,outcome,[11],inactive
C[C@]12CC[C@@H]3c4ccc(O)cc4CC[C@H]3[C@@H]1CCC2=O,AC50,[4],0.472 µM (active)
same,outcome,[4],inactive
O=C=NCCCCCCN=C=O,outcome,[10],inactive
same,outcome,[11],inactive
same,outcome,[14],inactive
c1ccc(C[n+]2cccc3ccccc32)cc1,outcome,[13],inactive
same,outcome,[10],inactive
same,outcome,[11],inactive
same,outcome,[14],inactive
O=C(OCCCCCCOC(=O)c1ccccc1)c1ccccc1,outcome,[10],inactive
same,outcome,[11],inactive
O=c1ccc2ccccc2o1,outcome,[10],inactive
same,outcome,[11],inactive
same,outcome,[14],inactive
Cc1cc2c(cc1C(F)(F)F)N(C(=O)Nc1ccc(Oc3cccnc3C)nc1)CC2,outcome,[4],inactive
same,outcome,[10],inactive
same,outcome,[11],inactive
O=CCCCC=O,outcome,[10],inactive
same,outcome,[11],inactive
CCO[Si](CCCNC(N)=O)(OCC)OCC,outcome,[10],inactive
same,outcome,[5],inactive
same,outcome,[11],inactive
same,outcome,[14],inactive
C[C@]12CC[C@@H]3c4ccc(O)cc4CC[C@H]3[C@@H]1CC[C@H]2O,AC50,NCBI gene 100848466,98.8 nM (active)
COCC(C)OCC(C)OCC(C)O (stereo not given),outcome,[10],inactive
same,outcome,[11],inactive
O=C(O)c1ccccc1-n1cc(C(=O)O)c(=O)c2cc(Nc3c(F)cc(F)cc3Cl)c(Cl)cc21,outcome,[10],inactive
same,outcome,[14],inactive
CC1(C)NC(=O)N(c2ccc([N+](=O)[O-])c(C(F)(F)F)c2)C1=O,AC50,[4],1.06 µM (active) and 136 nM (active)
Clc1ccccc1C(c1ccccc1)(c1ccccc1)n1ccnc1,outcome,[9],inactive
same,outcome,[10],inactive
same,outcome,[11],inactive
